GLS inhibitor: glutaminase GLS (human) inhibition; O94925; GLS enzymatic activity, qHTS titration; Potency, µM (doses to about 45.5 µM), most hits filed as inhibitors; 0.21% of 410,000 active; AID 624170
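Compounds were pin-transferred onto hKGA, after which L-glutamine (1 mM solution) and a detection mix of glutamate oxidase, HRP and Amplex Red were added. Initial and 30 min RT fluorescence reads were collected.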
HEK293 tox: cytotoxicity in counter-screen for GLP-1R inverse agonists. HEK293 cAMP-luciferase reporter cells, luminescence, 24 h. Potency, µM (top dose mostly 38.3 µM), hits mostly inhibitors. 0.13% of 410,000 active;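 further: loss of luciferase light is scored as toxicity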
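To flag toxic compounds, the library was rerun on cells for 24 hr at 37 deg C and 5% CO2. Viability-linked luminescence was captured 12 min after adding luciferase detection reagent.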
GLP-1R inv ag: GLP-1 receptor (human) inverse agonism | P43220 | HEK293 GLP-1R CRE-luciferase, luminescence, 24 h; GLP-1R form is constitutively active | Potency, µM (series often up to 38.3 µM), most hits filed as inhibitors | 1.6% of 410,000 active; further: nearly all actives have a fitted effect of over 55% in size
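Stable HEK293 clone (constitutively active GLP-1R + cAMP-response luciferase); 200 cells/uL plated, 12 h pre-culture, compound 24 hr, 37 deg C/5% CO2; detection reagent 12 min RT; luminescence.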
KCNH2 3.1 inh: KCNH2 3.1 (human) potassium channel inhibition | activity change, % (tested at about 1.8 µM) | U2OS KCNH2 3.1, thallium flux FluxOr; hits give low values | 0.95% of 340,000 active;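 active means maximum activity change below -70%; inconclusive means maximum activity change from -70% to -50%; inactive means maximum activity change above -50%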;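 further: thallium influx rate constant from kinetic fluorescence after stimulation buffer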
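We transduce U2OS cells with the mutant 3.1 virus, culture them overnight, load FluxOr with Red40 quencher for 45 min, then add stimulation buffer and read kinetically for 2 min to derive a normalized rate constant.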
hERG WT inh: KCNH2 (human, wildtype) channel inhibition. activity change, % at 1.84 µM. U2OS, BacMam KCNH2, thallium flux FluxOr; hits give low values. 0.37% of 340,000 active;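 active means maximum activity change below -70%; inconclusive means maximum activity change between -70% and -50%; inactive means maximum activity change above -50%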
Target sequence (Q12809 whole entry, looked up): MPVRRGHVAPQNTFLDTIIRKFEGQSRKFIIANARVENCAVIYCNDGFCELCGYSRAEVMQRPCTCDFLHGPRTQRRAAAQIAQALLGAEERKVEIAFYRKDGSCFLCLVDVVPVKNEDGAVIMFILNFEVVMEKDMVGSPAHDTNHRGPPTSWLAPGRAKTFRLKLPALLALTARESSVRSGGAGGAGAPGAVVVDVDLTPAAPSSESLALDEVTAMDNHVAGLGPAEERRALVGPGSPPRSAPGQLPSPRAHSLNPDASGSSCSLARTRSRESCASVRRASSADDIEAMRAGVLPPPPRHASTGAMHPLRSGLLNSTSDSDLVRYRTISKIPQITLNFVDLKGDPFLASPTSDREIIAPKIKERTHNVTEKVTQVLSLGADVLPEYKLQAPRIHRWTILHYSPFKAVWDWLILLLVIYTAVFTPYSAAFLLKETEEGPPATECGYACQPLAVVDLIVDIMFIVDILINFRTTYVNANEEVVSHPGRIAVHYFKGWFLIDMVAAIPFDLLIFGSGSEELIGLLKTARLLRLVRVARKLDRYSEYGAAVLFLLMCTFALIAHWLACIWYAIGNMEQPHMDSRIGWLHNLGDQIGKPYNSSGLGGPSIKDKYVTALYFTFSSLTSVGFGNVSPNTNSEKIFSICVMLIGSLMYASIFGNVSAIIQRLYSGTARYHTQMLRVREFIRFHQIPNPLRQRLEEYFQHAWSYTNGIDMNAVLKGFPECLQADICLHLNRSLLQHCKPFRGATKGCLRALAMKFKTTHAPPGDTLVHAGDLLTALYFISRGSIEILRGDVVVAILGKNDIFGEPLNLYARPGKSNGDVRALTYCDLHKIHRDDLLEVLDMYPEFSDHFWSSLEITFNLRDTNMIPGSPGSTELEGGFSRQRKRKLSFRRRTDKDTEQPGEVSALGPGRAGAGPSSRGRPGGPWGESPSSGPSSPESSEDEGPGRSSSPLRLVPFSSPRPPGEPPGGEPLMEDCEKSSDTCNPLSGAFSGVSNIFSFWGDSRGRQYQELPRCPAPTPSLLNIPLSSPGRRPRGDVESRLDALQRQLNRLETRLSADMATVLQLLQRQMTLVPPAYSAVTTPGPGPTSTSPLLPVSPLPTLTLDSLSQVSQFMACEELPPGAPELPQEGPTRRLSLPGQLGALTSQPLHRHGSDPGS
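U2OS cells transduced with wild-type KCNH2 virus are loaded with FluxOr dye for 45 min, and thallium flux is measured in kinetic reads before and after stimulation buffer. Rate constants are normalized to DMSO controls.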
GLP-1R agonist: activates the human GLP-1 receptor; P43220; HEK293 GLP-1R CRE-luciferase, luminescence, 4-6 h; cells express a hypersensitive GLP-1R form; Potency, µM (doses to about 45.6 µM), hits mostly activators; 0.007% of 380,000 active
Numbers stand for hits; - = inactive; ? = inconclusive; . = no result shown; [ ] = remark or other dose. Only some compounds are listed: those with a hit (about 2.8% of all), similar ones and a draw of the others. Unless noted, the call rests on the fitted dose curve; in most records, active means well fitted curve in the direction sought with a large enough effect; inconclusive means small, poorly fitted or top-dose-only effect, or another doubt; inactive means no such curve, though single readings can be large; an effect the other way counts as inactive or inconclusive.

SMILES | GLS inhibitor | HEK293 tox | GLP-1R inv ag | KCNH2 3.1 inh | hERG WT inh | GLP-1R agonist
Cc1cccc(OCC(=O)Nc2ccc3c(c2)nc2n3CCOC2)c1 | - | - | - | - | - | -
CC(=O)c1c(C)nn(CC(=O)NC2CCCN(Cc3ccc(CC(C)C)cc3)C2)c1C (configuration not stated) | - | - | 11.2µM | - | - | -
O=C(Cn1ncc(Cl)c(Cl)c1=O)N1CCc2ccccc21 | - | 5.62µM | ? | - | - | -
CC1(Cc2ccc(C(F)(F)F)o2)C(=O)Nc2ccc(-c3cccc(C(F)(F)F)c3)cc21 (configuration not stated) | - | ? | 10µM | . | . | -
Cc1cc(C)n(-c2nc(NCC(C)O)c3c4c(sc3n2)CCCC4)n1 (configuration not stated) | - | - | 2.8µM | - | - | -
COc1ccc(NS(=O)(=O)c2ccc(NC(=S)NCC3CCCO3)cc2)cc1 (configuration not stated) | - | - | ? | - | - | -
CCOC(=O)c1ccc(Cl)c(NC(=O)c2ccc(-c3ccccc3)cc2)c1 | - | - | - | - | - | -
Brc1ccc(/C=N/Nc2ccccc2)cc1 | - | - | 4.5µM | - | - | -
COc1cc2c(cc1OC)C(COc1ccc3c(C)cc(=O)oc3c1)N(C(=O)c1cccc(C)c1)CC2 (configuration not stated) | - | - | - | . | . | .
O=C(Cn1nc(-c2ccccc2)nc(Cc2ccccc2)c1=O)Nc1ccc(Cl)cc1 | - | - | - | . | . | .
O=C(O)CN1CCNCCN(CC(=O)O)CCNCC1 | - | - | ? | - | - | -
Cc1cccc(NC(=O)COC(=O)CN2CCCCCC2=O)c1C | - | - | - | - | - | -
CN(c1ccc(OCC(=O)N2CCN(c3ccc(F)cc3)CC2)cc1)S(=O)(=O)c1cccs1 | - | - | 11.2µM | - | - | -
COc1ccc(NC(=O)c2cc(-c3ccccc3)nc3c2cnn3C(C)C)c(OC)c1 | - | - | ? | - | - | -
COc1cc(C2c3c(oc4ccc(F)cc4c3=O)C(=O)N2Cc2ccc3c(c2)OCO3)ccc1O (configuration not stated) | - | - | - | . | . | .
CC(C)(C)c1ccc(OCC(O)CN2CCN(C(=O)c3ccccc3)CC2)cc1 (configuration not stated) | - | - | 10µM | - | - | -
COc1ccc(C(C(=O)NC2CCCC2)N(C(=O)c2ccoc2C)c2cc(C)cc(C)c2)cc1 (configuration not stated) | - | - | - | - | - | -
S=C(NCc1cccnc1)Nc1cc(Cl)cc(Cl)c1 | - | - | 10µM | - | - | -
C/C(=N\Nc1ccc(Cl)c(C(=O)O)c1)c1cc2ccccc2o1 | 10µM | - | - | - | - | -
O=[N+]([O-])c1cc(C(F)(F)F)ccc1NC1CCN(Cc2ccccc2)CC1 | - | ? | ? | -86 | - | -
Cc1cc(Br)cc(C)c1NC(=O)c1sc2ncn(Cc3cccc(F)c3)c(=O)c2c1C | - | - | ? | . | . | .
O=C(CSc1nc2ccccc2c(=O)n1Cc1ccc(F)cc1)NCc1cccs1 | - | - | - | -95 | - | -
CCn1c(Oc2ccc(F)cc2F)nc2c1c(=O)n(C)c(=O)n2C | - | - | - | . | . | -
O=C(NCc1ccco1)c1cc(S(=O)(=O)N2CCCC2)ccc1Cl | - | - | - | - | - | -
Cc1cc(/C=C(/C#N)c2nc3ccccc3[nH]2)c(C)n1-c1cc(C(=O)O)cc(C(=O)O)c1 | 18µM | - | - | - | - | -
SMILES | GLS inhibitor | HEK293 tox | GLP-1R inv ag | KCNH2 3.1 inh | hERG WT inh | GLP-1R agonist
Cc1ccc(NC(=O)CSc2nnc(COc3ccc(C#N)cc3)n2-c2ccccc2)cc1C | - | - | ? | -71 | - | -
CN1CCN(CC(=O)Nc2c(C(=O)c3ccccc3)oc3ccccc23)CC1 | - | - | ? | -106 | -101 | -
O=C(CSc1nnc(-c2ccc(Cl)cc2)o1)Nc1ccc(F)cc1 | - | - | - | . | . | .
C/C(=N\NC(=S)NC1CCCCC1)c1c(F)cccc1F | - | ? | 4µM | - | - | -
COc1ccc(N2CC(NC(=O)Cc3cccs3)CC2=O)cc1OC (configuration not stated) | - | - | - | . | . | -
Cc1cccc(S(=O)(=O)N(CC(=O)Nc2ccccc2C)Cc2ccco2)c1 | - | - | 8.9µM | - | - | -
COc1ccc(C2=NOC(Cn3nc(C(=O)NCc4cccc(C(F)(F)F)c4)cc3-c3ccccc3)C2)cc1 (configuration not stated) | - | - | ? | -73.9 | - | -
COc1ccc(-c2c(-c3cc(OC)cc(OC)c3)n(C)c3ccc(-c4cnc(N)nc4)cc23)cc1 | - | - | - | - | - | -
